Shown are actives, neighbours in structure and some others; about 2.3% of the full set was active somewhere.
Tau fluor cs: Counterscreen qHTS for Inhibitors of Tau Fibril Formation, Fluorescence Polarization | tau K18 P301L Alexa594 fluorescence, heparin fibrillization | Potency, µM (titrated, usually from 57.7 µM) | 280,000 compounds, 0.93% hits | AID 1463, 2008; also: nearly all actives have a fitted effect of over 55% in size
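Human tau K18 P301L (15 uM unlabeled, 0.24 uM Alexa 594-labeled) in 100 mM sodium acetate pH 7 with 20 uM heparin, 6 hr at 37 C. ThT 30 uM added, 1 hr ambient; Alexa 594 FP and total fluorescence read at 555/632 nm.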
USP1 inh: Inhibitors of USP1/UAF1: Primary Screen; Potency, µM (doses to about 57.1 µM), hits mostly inhibitors; recombinant USP1/UAF1, Ub-Rhodamine cleavage fluorescence; 390,000 compounds, 0.23% hits; Ubiquitin carboxyl-terminal hydrolase 1 (Homo sapiens), O94782; AID 743255, 2014; also: nearly all actives have a fitted effect of over 60% in size
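USP1/UAF1 complex at 1 nM was preincubated with compound for 15 min at room temperature, then Ub-Rho substrate (150nM final) was added. Fluorescence (480/540 nm) was read kinetically, 6 reads every 60 seconds.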
Coupling enz: qHTS Assay for Inhibitors of Fructose-1,6-bisphosphate Aldolase from Giardia Lamblia: Coupling assay counterscreen. coupling enzyme system counterscreen, AmpLite Red fluorescence. activity change, negative = inhibition, % at 58.2 µM, hits read low. 290,000 compounds, 0.67% hits; in the data active = activity change below about -30%
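Activity here indicates interference with the coupling reaction, not aldolase inhibition. Compounds at 57.5 uM final met coupling enzymes for 10 min at RT; substrate and AmpLite Red detection followed, with a 525/598 nm fluorescence read after 20 min.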
Tau fibril ThT: qHTS for Inhibitors of Tau Fibril Formation, Thioflavin T Binding; recombinant tau K18 P301L (four-repeat tau fragment), heparin-induced fibrillization, ThT fluorescence; Potency, µM (titrated, usually from 57.4 µM), usual class: inhibitors; 270,000 compounds, 2.1% hits; AID 1460, 2008; also: nearly all actives have a fitted effect of over 55% in size
Target sequence (P10636 561-689 P618L limits assumed): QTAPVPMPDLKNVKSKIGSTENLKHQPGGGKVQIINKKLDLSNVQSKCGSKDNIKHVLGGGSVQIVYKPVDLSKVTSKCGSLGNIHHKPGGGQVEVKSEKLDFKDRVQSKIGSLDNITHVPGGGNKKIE
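Heparin-induced (20 uM) aggregation of recombinant human K18 P301L tau, 15 uM unlabeled with 0.24 uM labeled, pH 7 acetate buffer, 6 hr at 37 C with compound. Fibrils quantified by 30 uM ThT fluorescence after 1 hr ambient incubation.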
Tau fibril FP: qHTS for Inhibitors of Tau Fibril Formation, Fluorescence Polarization; Microtubule-associated protein tau (Homo sapiens), P10636; K18 P301L tau heparin fibrillization, Alexa594 FP, 6 h; Potency, µM (top dose mostly 57.7 µM), usual class: inhibitors; 280,000 compounds, 0.39% hits; also: nearly all actives have a fitted effect of over 55% in size
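FP of Alexa 594-tau after heparin (20 uM) induction. Substrate: human K18 P301L, 15 uM unlabeled, 0.24 uM labeled. Buffer 100 mM sodium acetate pH 7. 6 hr, 37 C.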
Each line names hits and unclear results; the compound was inactive in the other large screens; [ ] = dose if it differs, or a comment. Unless noted, calls follow the shape of the dose curve; as a rule, active = well fitted curve in the direction sought with a large enough effect; inconclusive = small, poorly fitted or top-dose-only effect, or another doubt; inactive = no such curve, though single readings can be large; an effect the other way counts as inactive or inconclusive.

CCNC(=S)N(CCc1c(C)[nH]c2ccc(C)cc12)Cc1cccs1	Tau fluor cs 14.1µM[quencher], Tau fibril ThT inconclusive, Tau fibril FP inconclusive
O=C(Nc1nc(-c2ccccc2)cs1)c1ccccc1NS(=O)(=O)c1ccc(F)cc1	Tau fluor cs inconclusive, USP1 inh inconclusive, Tau fibril ThT 14µM, Tau fibril FP inconclusive
CC(=O)Nc1ccc(C=NNc2ccc([N+](=O)[O-])cc2S(=O)(=O)Nc2ccccc2C(=O)O)cc1	none (no result: Tau fluor cs, Coupling enz, Tau fibril ThT, Tau fibril FP)
NC(=NCCc1c[nH]c2ccccc12)NS(=O)(=O)c1ccc2ccccc2c1	Coupling enz -36.4
Cn1ccc(-c2ccccc2)n1	none
CCOc1cc(/C=N\Nc2nc(-c3ccc(C)cc3)c(NC(C)=O)s2)ccc1O	Tau fluor cs inconclusive, Tau fibril ThT 20µM
CC(C)Cn1c(/C=N/Nc2nc3ccccc3[nH]2)nc2ccccc21	Tau fluor cs 28µM[quencher], Tau fibril ThT inconclusive
O=C(N/C(=C/c1ccc(Cl)cc1)c1nc2ccccc2[nH]1)c1ccco1	none
CC(C)Oc1ccc(CNC(=O)c2ccc3c(c2)nc2n3CCCCC2)cc1	USP1 inh inconclusive (no result: Coupling enz)
O=[N+]([O-])c1ccc(-c2cnc(SCc3ccccc3Cl)[nH]2)cc1	Tau fluor cs 16µM[quencher], Tau fibril ThT 14µM
COc1ccccc1-c1ccc(/C=C2/C=C(CC(C)C)OC2=O)o1	Tau fibril ThT 8.9µM
Cc1cc2cc(C(c3nnnn3Cc3ccco3)N3CCc4ccccc4C3)c(=O)[nH]c2cc1C (stereo not drawn)	USP1 inh inconclusive, Tau fibril ThT 28µM, Tau fibril FP inconclusive
CCc1ccc(N=c2c([N+](=O)[O-])nn(-c3ccc4c(c3)OCCO4)n2O)cc1	Tau fluor cs inconclusive, Tau fibril ThT 11µM
O=C(N/N=C/c1ccc(-c2cccc([N+](=O)[O-])c2)o1)c1ccccc1O	Tau fluor cs inconclusive, Tau fibril ThT 8.9µM
Cc1cc(/C=C2\C(=N)N3N=C(c4ccco4)SC3=NC2=O)c(C)n1Cc1ccccc1	Tau fluor cs inconclusive, USP1 inh inconclusive, Tau fibril ThT 13µM
O=C1/C(=C/c2cccc([N+](=O)[O-])c2)CSc2ccc(Cl)cc21	none
Cc1ccc(NC(=O)C(=O)NCC(c2cccnc2)N2CCN(Cc3ccccc3)CC2)cc1C (stereo not drawn)	none (no result: Coupling enz)
COc1ccccc1-c1cc(=O)c2cccc(OC)c2o1	Tau fibril ThT inconclusive (no result: USP1 inh)
O=c1cc(-c2ccc(O)cc2)oc2cc(O[C@@H]3O[C@H](CO)[C@H](O)[C@H](O)[C@H]3O)cc(O)c12	none (no result: Tau fluor cs, USP1 inh, Tau fibril ThT, Tau fibril FP)
Nc1ccccc1Nc1cc(-c2ccccc2)nn1-c1ccccc1	Tau fluor cs 14.1µM[quencher], Tau fibril ThT inconclusive
COc1ccc2nc3cc(Cl)ccc3c(Nc3cc(C(C)C)c(O)cc3C)c2c1	Tau fluor cs 7.08µM[quencher], Tau fibril ThT 5.01µM, Tau fibril FP inconclusive
Cc1ccc(NC(=O)c2sc3ncn(Cc4cccc(F)c4)c(=O)c3c2C)c(Br)c1	none (no result: Coupling enz)
CC[n+]1c(C=C2C=C(C)OC(C)=C2)sc2ccccc21	Tau fibril ThT 25µM
COc1ccc(Cl)cc1C(=O)Nc1ccc(NC(C)=O)cc1	none
COc1ccc(-c2c(C(=O)O)nc3ccccc3c2C(=O)O)cc1	Coupling enz -34
CCCc1cnc2c(c1SCC(=O)Nc1ccc([N+](=O)[O-])cc1)c(=O)n(C)c(=O)n2C	none (no result: Coupling enz)
O=C(CSc1ncc(-c2ccc(Cl)cc2)[nH]1)Nc1ccccc1F	Tau fluor cs 14µM[quencher] (no result: Coupling enz)
CCCC(=O)OCc1cnc(C)c2oc(=O)c(C(=O)Nc3ccccc3)cc12	none (no result: Coupling enz)
Cc1cc(C)c(NC(=O)CSc2nc3nc(C)cc(C)n3n2)c(C)c1	none (no result: Coupling enz)
O=[N+]([O-])C1=CC=C2C(=NC3(CCCCC3)N2O)C1=NCCO	Coupling enz -52.8
O=C1C2C3C=CC(C3)C2C(=O)N1/N=C/c1cc(Br)cc([N+](=O)[O-])c1O (stereo not drawn)	Tau fibril ThT 7.9µM
CC(=O)Nc1cccc(NC(=O)Nc2ccc(C(C)=O)cc2)c1	none
CCN(Cc1ccccc1)c1ccccc1	none (no result: Tau fluor cs, Coupling enz, Tau fibril ThT, Tau fibril FP)
Cc1cc(=O)n(CCO)c(O)c1C#N	Coupling enz -46
C(=C\c1ccccc1)/C=N/Nc1nc2ccccc2s1	Tau fluor cs 10µM[quencher], USP1 inh inconclusive, Tau fibril ThT inconclusive
COCCNC(=S)N(CCc1c(C)[nH]c2ccc(F)cc12)Cc1cccs1	Tau fluor cs 14.1µM[quencher]
COc1ccc(N2CC(NC(=O)CCCc3ccccc3)CC2=O)cc1 (stereo not drawn)	none (no result: Coupling enz)
NS(=O)(=O)c1ccc(Nc2nc(-c3ccc(O)cc3O)cs2)cc1	Tau fluor cs 14.1µM[quencher], Tau fibril ThT 6.31µM
CCCCC1=CC2=CC(=O)C(C)(OC(=O)CC)C(=O)C2=CN1CCc1c[nH]c2ccccc12 (stereo not drawn)	Tau fibril ThT inconclusive
COc1cc2c(=O)c(S(=O)(=O)c3ccccc3)cn(CC(=O)Nc3ccccc3C)c2cc1OC	none (no result: Coupling enz)
CCOC(=O)CCN1C(=O)[C@H]2[C@H]3[C@H](O)[C@H](O)C/C(=N/NC(=O)OCC)[C@@H]3CC[C@@H]2C1=O	none (no result: USP1 inh)
CC(C)C(=O)NC(c1cccs1)c1cc([N+](=O)[O-])c2cccnc2c1O (stereo not drawn)	Tau fibril ThT 14µM
Cc1nn(CCCC(=O)NCc2ccc(F)cc2)c(=O)c2c1sc1ccccc12	none (no result: Coupling enz)
O=C(CCNc1cccc(F)c1)c1cccc([N+](=O)[O-])c1	Tau fluor cs inconclusive, Tau fibril ThT inconclusive
Cc1ccccc1Nc1nnc(-c2ccc(C)c(S(=O)(=O)N3CCCCC3)c2)c2ccccc12	USP1 inh inconclusive, Tau fibril ThT inconclusive (no result: Coupling enz)
COC(=O)CCCC1=CC2=CC(=O)C(C)(OC(=O)c3cccs3)C(=O)C2=CN1Cc1ccco1 (stereo not drawn)	USP1 inh inconclusive, Tau fibril ThT inconclusive
COc1cccc(/C=N/NC(=O)c2c(C)nc3ccc(Br)cn23)c1	Coupling enz -33.1
COc1cc(SC)ccc1C(=O)NCCOc1c(C)cc(C)cc1C	Tau fibril ThT 16µM

Compound activity (PubChem)
